The values that follow come from PubChem BioAssay (Tox21).

Results filed as inconclusive are left out. The source made the active and inactive calls. Unless noted, calls come from the whole dose curve; as a rule, active = well fitted curve in the direction sought with a large enough effect in the repeat runs; inconclusive = weak or mixed curves; inactive = no such curve, though single readings can be large; an effect the other way counts as inactive or inconclusive.

Test [1] concerns the target Luciferin 4-monooxygenase (Photinus pyralis) (UniProt P08659). Description: qHTS assay to identify small molecule inhibitors of firefly luciferase (AID 1224835). Note: series mostly up to about 120 µM; nearly all actives have a fitted effect of over 25% in size. The method, boiled down:
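Inhibition of purified Photinus luciferase is measured by luminescence. Substrate levels (D-luciferin, ATP) sit at their KM values. Each compound is tested in a concentration series.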
A general note: Quantitative high-throughput screening tests each substance at several concentrations.

Test [2] in a line: qHTS assay to identify small molecule antagonists of the constitutive androstane receptor (CAR) signaling pathway - cell viability counter screen (AID 1224837). Note: nearly all actives have a fitted effect of over 45% in size. Note: potency is the fitted concentration of half-maximal effect. The method, boiled down:
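Read-out: CellTiter-Fluor fluorescence after 23 hr at 37 C/5% CO2. Cells: HepG2 double-stable for hCAR and CYP2B6-2.2kb. Compounds tested at 15 concentrations in the presence of CITCO, final concentration 50 nM.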

Test [3] concerns the target Nuclear receptor subfamily 1 group I member 3 (Homo sapiens) (UniProt Q14994). Description: qHTS assay to identify small molecule antagonists of the constitutive androstane receptor (CAR) signaling pathway (AID 1224838).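 Note: HepG2 cells stably expressing hCAR with CYP2B6 luciferase reporter stimulated by CITCO; nearly all actives have a fitted effect of over 40% in size.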 Note: potency is the fitted concentration of half-maximal effect. The procedure, abridged: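 Read-out: ONE-Glo luciferase luminescence after 30 min at room temperature. HepG2-CYP2B6-hCAR double-stable cells, compounds in 15-point titration plus 50 nM CITCO final, 24 h at 37 C/5% CO2.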

For test [4] the target is unchanged. Description: qHTS assay to identify small molecule agonists of the constitutive androstane receptor (CAR) signaling pathway (AID 1224839).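 Note: HepG2 cells stably carrying human CAR and a CYP2B6 luciferase reporter; series mostly up to about 92 µM; nearly all actives have a fitted effect of over 15% in size.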 The procedure, abridged:
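Cells were plated and incubated 4 hrs, then dosed with compounds at 15 concentrations. PK11195 was added to 0.75 uM final. After 24 hrs at 37 C, luciferase luminescence was measured.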

Test [5] is described as follows: qHTS assay to identify small molecule antagonists of the estrogen related receptor signaling pathway with the pleiotropic PPARgamma coactivator (PGC) from Tox21 10K library - cell viability counter screen (AID 1224840; active = well fitted cell-killing curve with a large enough effect in the repeat runs, not every such curve was filed as active; note: nearly all actives have a fitted effect of over 40% in size; note: potency is the fitted concentration of half-maximal effect). The procedure, abridged:
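Fluorescence read-out of CellTiter-Fluor viability reagent, added after cells had been exposed to compound in DMSO for 17.5 h at 37 C; 30 min development at 37 C/5% CO2. Cells: PGC/ERR line, 2,000/well.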

The target in test [6] is Thyrotropin receptor (Homo sapiens) (UniProt P16473). The test is described as follows: qHTS assay to identify small molecule agonists of the thyroid stimulating hormone receptor (TSHR) signaling pathway (AID 1224843; calls by dose curve; note: nearly all actives have a fitted effect of over 45% in size). The procedure, abridged: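 Agonist activity read as cAMP rise via d2/cryptate HTRF competition, 1 h room-temperature detection, in HEK293 cells expressing TSHR. Fifteen-point titrations, each run in triplicate, with a 30 min room-temperature incubation beforehand.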

Test [7] can be described thus: qHTS assay to identify small molecule agonists of the constitutive androstane receptor (CAR) signaling pathway - cell viability counter screen (AID 1224836). Note: nearly all actives have a fitted effect of over 45% in size. Note: potency is the fitted concentration of half-maximal effect. The procedure, abridged:
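Cells were seeded and incubated 4 hrs. Compounds were added across 15 concentrations together with PK11195 at 0.75 uM final. Plates were incubated 23 hrs at 37 C. CellTiter-Fluor was added and fluorescence measured.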

Test [8] can be described thus: qHTS assay to identify small molecule antagonists of the estrogen related receptor signaling pathway with the pleiotropic PPARgamma coactivator (PGC) from Tox21 10K library (AID 1224841; call rule not given here; note: actives are mostly falling curves and most rising ones were filed inactive; nearly all actives have a fitted effect of over 50% in size; note: potency is the fitted concentration of half-maximal effect). The method, boiled down: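 Luminescence read-out (One-Glo luciferase reagent, 30 min at room temperature) from PGC/ERR cells exposed to DMSO-dissolved test compounds for 18 h at 37 C; cells, 2,000 per well, had been preincubated 6 h before compound transfer.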

Test [9] can be described thus: qHTS assay to identify small molecule agonists of the estrogen related receptor signaling pathway with the pleiotropic PPARgamma coactivator (PGC) from Tox21 10K library (AID 1224842). Note: nearly all actives have a fitted effect of over 15% in size. The method, boiled down: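 Luminescence from One-Glo (30 min, room temperature) measured after PGC/ERR cells had 18 h at 37 C with pinned compound (23 nL in DMSO). Cells had been seeded at 2,000 per well and pre-incubated 6 h.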

Chain of Luciferin 4-monooxygenase (Photinus pyralis) (P08659 whole entry, looked up): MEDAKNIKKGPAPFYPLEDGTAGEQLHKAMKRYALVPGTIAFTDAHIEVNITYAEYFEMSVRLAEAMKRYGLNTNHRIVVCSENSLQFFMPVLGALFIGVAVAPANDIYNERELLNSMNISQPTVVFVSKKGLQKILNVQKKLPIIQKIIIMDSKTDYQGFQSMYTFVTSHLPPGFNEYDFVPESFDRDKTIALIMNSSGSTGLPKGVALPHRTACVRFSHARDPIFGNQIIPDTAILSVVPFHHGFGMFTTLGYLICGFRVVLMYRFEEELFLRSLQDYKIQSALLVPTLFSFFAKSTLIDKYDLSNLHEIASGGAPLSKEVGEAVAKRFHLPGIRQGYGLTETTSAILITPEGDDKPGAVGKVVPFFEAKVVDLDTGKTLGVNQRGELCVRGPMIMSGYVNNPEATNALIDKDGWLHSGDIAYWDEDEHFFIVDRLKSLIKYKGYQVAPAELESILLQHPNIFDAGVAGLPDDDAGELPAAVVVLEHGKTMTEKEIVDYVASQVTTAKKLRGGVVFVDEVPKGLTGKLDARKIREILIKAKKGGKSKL
Chain of Thyrotropin receptor (Homo sapiens) (P16473 whole entry, looked up): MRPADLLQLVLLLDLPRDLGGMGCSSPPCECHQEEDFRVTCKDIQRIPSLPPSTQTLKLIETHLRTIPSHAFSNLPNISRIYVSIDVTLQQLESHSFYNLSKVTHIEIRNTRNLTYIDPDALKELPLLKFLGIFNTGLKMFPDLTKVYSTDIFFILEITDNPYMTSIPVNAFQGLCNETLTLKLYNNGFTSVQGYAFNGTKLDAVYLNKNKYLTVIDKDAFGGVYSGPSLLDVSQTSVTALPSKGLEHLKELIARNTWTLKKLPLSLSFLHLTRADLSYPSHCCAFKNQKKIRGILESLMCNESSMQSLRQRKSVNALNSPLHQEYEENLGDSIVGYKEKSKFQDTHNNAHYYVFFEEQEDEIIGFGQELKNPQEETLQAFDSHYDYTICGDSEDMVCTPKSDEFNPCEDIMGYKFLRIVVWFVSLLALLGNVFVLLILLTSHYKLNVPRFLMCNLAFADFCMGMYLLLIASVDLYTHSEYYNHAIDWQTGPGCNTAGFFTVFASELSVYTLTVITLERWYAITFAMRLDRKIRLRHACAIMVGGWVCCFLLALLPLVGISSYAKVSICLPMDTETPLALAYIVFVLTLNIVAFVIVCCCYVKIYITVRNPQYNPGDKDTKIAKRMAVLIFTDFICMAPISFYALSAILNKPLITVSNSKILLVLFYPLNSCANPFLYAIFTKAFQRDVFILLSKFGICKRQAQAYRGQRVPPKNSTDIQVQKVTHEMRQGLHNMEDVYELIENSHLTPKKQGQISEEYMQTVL
Chain of Nuclear receptor subfamily 1 group I member 3 (Homo sapiens) (Q14994 whole entry, looked up): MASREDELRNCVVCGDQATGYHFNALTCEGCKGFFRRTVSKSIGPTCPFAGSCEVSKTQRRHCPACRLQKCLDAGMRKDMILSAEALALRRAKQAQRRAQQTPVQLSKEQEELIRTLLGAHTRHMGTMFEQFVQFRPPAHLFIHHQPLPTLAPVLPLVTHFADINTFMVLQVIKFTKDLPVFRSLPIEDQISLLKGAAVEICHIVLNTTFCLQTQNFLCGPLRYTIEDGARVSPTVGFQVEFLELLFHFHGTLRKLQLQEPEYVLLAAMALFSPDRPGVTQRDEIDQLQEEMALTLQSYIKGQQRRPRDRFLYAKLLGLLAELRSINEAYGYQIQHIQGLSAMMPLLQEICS

Consider `CC1(c2ccccc2)OC(C(=O)O)=CC1=O` (stereo not given), for which the Potency result in test [1], in test [2], in test [3], in test [4], in [5] and in test [6] was “inactive” in each case.
Regarding `NCC(=O)CCC(=O)O`, the Potency result in test [1], in [7], in [2], in [5] and in test [6] was “inactive” each time.
Consider `O=[N+]([O-])c1ccc(NCCO)c(OCCO)c1`, for which the Potency entry in test [1], in test [8] and in test [6] was “inactive” each time. Moreover, the Potency in test [7] is 43.3 µM (active); in [2], 48.6 µM (active); in test [5], 48.6 µM (active).
Consider `Cc1c(N)cccc1[N+](=O)[O-]`, for which the Potency result in [1], in test [2], in test [3], in test [4], in test [5] and in test [8] was “inactive” in each case. The Potency result in test [6] is “inactive”.
With `CCc1c(C(=O)NN2CCCCC2)nn(-c2ccc(Cl)cc2Cl)c1-c1ccc(Br)cc1`, the Potency entry in test [1], in test [2], in test [4], in test [9] and in test [6] was “inactive” throughout. The Potency in [3] is 21.7 µM (active); in test [8], 4.86 µM (active).
Consider `CC(C)O.CC(C)O.CCOC(=O)/C=C(\C)O.CCOC(=O)/C=C(\C)O.[Ti]`, for which the Potency entry in test [7], in test [2], in test [5] and in test [6] was “inactive” each time.
